Assay results from PubChem BioAssay (EPA / NIEHS).
Where “and” joins values, the source holds several entries; their conditions need not be identical. Identical values can stand only once. Results filed as inconclusive are left out. Calls of active or inactive are those of the source. The calls were made as follows, unless noted: active = hit-call score of the fitted dose curve at least 0.9, where 1 is the maximum; inconclusive = response in the unintended direction; inactive = score below 0.9. *1 amine or outer side, *2 acyl side, *3 side chain or, on linkers, in order; H or OH if unused. Where a SMILES comes first, the peptide text is derived from it. Bridges are numbered along the chain shown (N, C = ends). Roman numbers before positions name the chains, in order. [ ]: non-standard residue; d: D form. Actinocin(9to1) = Cc1c2oc3c(C)ccc(C(=O)[*:1])c3nc-2c(C(=O)[*:2])c(N)c1=O; NMeV = CN[C@H](C(=O)O)C(C)C; Sar = CNCC(=O)O

Assays:
[1] = target: Cellular tumor antigen p53 (Homo sapiens) (UniProt P04637); test: TOX21_p53_BLA_p2_ratio: Tox21 HCT-116 p53 Agonism Beta-lactamase Assay, Ratio, Phase 2 (AID 2283592)
Sequence of Cellular tumor antigen p53 (Homo sapiens) (P04637 whole entry, looked up): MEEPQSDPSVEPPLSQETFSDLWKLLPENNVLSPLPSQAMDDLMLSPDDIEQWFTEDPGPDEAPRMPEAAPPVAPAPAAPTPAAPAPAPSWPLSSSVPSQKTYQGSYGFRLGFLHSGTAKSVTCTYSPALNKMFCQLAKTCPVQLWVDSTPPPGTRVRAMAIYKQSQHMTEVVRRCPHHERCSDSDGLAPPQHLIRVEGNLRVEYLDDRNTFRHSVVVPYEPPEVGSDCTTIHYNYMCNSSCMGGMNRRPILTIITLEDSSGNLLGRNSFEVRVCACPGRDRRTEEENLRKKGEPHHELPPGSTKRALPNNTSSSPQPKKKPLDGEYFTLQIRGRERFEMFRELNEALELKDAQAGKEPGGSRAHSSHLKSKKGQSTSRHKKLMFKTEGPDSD
In short: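 First, HCT116 reporter cells settle for 5 h at 37C. Next, DMSO compound solutions are pinned in (217-fold dilution) and left 16 h. Finally, CCF4-AM substrate is loaded 2 h at room temperature and the 460/530 nm ratio read.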

[2] = TOX21_p53_BLA_p3_viability: Viability Assessment in the Tox21 HCT-116 p53 Agonism Beta-lactamase Assay, Phase 3 (AID 2283593);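 also: cells exposed to compound for 16 h before reading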
In short: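 Cellular ATP was quantified by CellTiter-Glo luminescence, read after 30 min at room temperature. Beforehand, HCT116 cells (4000/well) received compound 5 h post-seeding, 217-fold diluted from DMSO, then incubated 16 h at 37C.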

[3] = target: Cellular tumor antigen p53 (Homo sapiens) (UniProt P04637); test: TOX21_p53_BLA_p3_ratio: Tox21 HCT-116 p53 Agonism Beta-lactamase Assay, Ratio, Phase 3 (AID 2283596)
In short: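 Cells were seeded at 4000/well, rested 5 h at 37C, then dosed with DMSO compound solutions (217-fold dilution) for 16 h. CCF4-AM substrate was loaded for 2 h at room temperature, and the 460/530 nm emission ratio was fitted for gain of signal versus DMSO.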

[4] = TOX21_p53_BLA_p4_viability: Viability Assessment in the Tox21 HCT-116 p53 Agonism Beta-lactamase Assay, Phase 4 (AID 2283597);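 also: hits lower the luminescence signal meaning cytotoxicity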
In short: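 4000 HCT116 cells per well; 5 h attachment; compounds from DMSO, 217-fold dilution; 16 h at 37C. Then CCF4-AM, 2 h RT, followed by CellTiter-Glo, 30 min RT, luminescence. Decrease = cytotoxicity.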

[5] = target: Cellular tumor antigen p53 (Homo sapiens) (UniProt P04637); test: TOX21_p53_BLA_p5_ratio: Tox21 HCT-116 p53 Agonism Beta-lactamase Assay, Ratio, Phase 5 (AID 2283599)
In short: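 Beta-lactamase reporter ratio (blue 460 nm over green 530 nm, 405 nm excitation) after 2 h CCF4-AM loading, in HCT-116 cells exposed 16 h at 37 C to compounds pinned at 217-fold dilution. Increases relative to DMSO baseline scored.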

[6] = TOX21_p53_BLA_p5_viability: Viability Assessment in the Tox21 HCT-116 p53 Agonism Beta-lactamase Assay, Phase 5 (AID 2283600)
In short: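 Decreased CellTiter-Glo luminescence denotes lost viability. Exposure: 16 h at 37C, 5% CO2, with compounds from DMSO stocks diluted 217-fold in wells of 4000 cells.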

[7] = target: Cellular tumor antigen p53 (Homo sapiens) (UniProt P04637); test: TOX21_p53_BLA_p4_ratio: Tox21 HCT-116 p53 Agonism Beta-lactamase Assay, Ratio, Phase 4 (AID 2283601)
In short: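 Signal is the blue/green (460nm/530nm) ratio of cleaved versus uncleaved CCF4-AM substrate, read after 2 h substrate loading. Cells were HCT116 carrying the p53-responsive beta-lactamase reporter, dosed 16 h at 37C, 5% CO2; CellTiter-Glo measured in parallel.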

[8] = system: Brachyury (BRA) Protein Expression, Deisenroth Lab, TBXT (gene 6862); test: CCTE_Deisenroth_DEVTOX-GLR_legacy_Bra: (Legacy) CCTE's DevTox GLR-Endo Assay Evaluation of Brachyury (BRA) Protein Expression, Deisenroth Lab (AID 2284329; active = hit-call score of the fitted dose curve at least 0.9, where 1 is the maximum; inactive = score below 0.9)
In short: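 Percent Bra-positive cells, scored by high-content imaging against a threshold of 5x BMAD over the undifferentiated control median, with the 0.2% DMSO median subtracted. RUES2-GLR cultures were dosed twice at 24 h intervals across a 48 h differentiation, at 1 nM–200 uM in ten steps, with n=4 replicates.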

[9] = system: SRY-box transcription factor 17 (SOX17) Protein Expression, Deisenroth Lab, SOX17 (gene 64321); test: CCTE_Deisenroth_DEVTOX-GLR_legacy_Sox17: (Legacy) CCTE's DevTox GLR-Endo Assay Evaluation of SRY-box transcription factor 17 (SOX17) Protein Expression, Deisenroth Lab (AID 2284341; active = hit-call score of the fitted dose curve at least 0.9, where 1 is the maximum; inactive = score below 0.9); settings: actives raise or lower the signal
In short: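 Percent SOX17-positive cells, scored by high-content imaging as mean intensity exceeding pluripotent-control median by 5x BMAD, divided by cell count. Human RUES2-GLR endoderm differentiation, 48 h, two exposures 24 h apart, 1 nM–200 uM; DMSO-referenced bidirectional fitting.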

[10] = system: SRY-box transcription factor 2 (SOX2) Protein Expression, Deisenroth Lab, SOX2 (gene 6657); test: CCTE_Deisenroth_DEVTOX-GLR_legacy_Sox2: (Legacy) CCTE's DevTox GLR-Endo Assay Evaluation of SRY-box transcription factor 2 (SOX2) Protein Expression, Deisenroth Lab (AID 2284346; active = hit-call score of the fitted dose curve at least 0.9, where 1 is the maximum; inactive = score below 0.9)
In short: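 Percent Sox2-positive cells was scored by high-content imaging of 5 fields per well. Positivity cutoff was 5x BMAD over the directed endoderm control, and the DMSO median was subtracted. Cells were RUES2-GLR, dosed twice at 24-h intervals over 48 h of differentiation (1 nM-200 uM).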

[11] = system: SRY-box transcription factor 2 (SOX2) Protein Expression, Deisenroth Lab, SOX2 (gene 6657); test: CCTE_Deisenroth_DEVTOX-GLR_Endo_SOX2: CCTE's DevTox GLR-Endo Assay Evaluation of SRY-box transcription factor 2 (SOX2) Protein Expression, Deisenroth Lab (AID 2284412)
In short: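 Endpoint is percent SOX2-positive cells (SOX2+ count/total cells) minus 0.2% DMSO control, from high-content imaging of fixed, nuclear-stained RUES2-GLR cells. Dosing twice at 24 h intervals over 48 h differentiation, 1 nM–200 uM in 10 points.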

[12] = system: Brachyury (BRA) Protein Expression, TBXT (gene 6862); test: CCTE_Deisenroth_DEVTOX-GLR_Endo_BRA: CCTE's DevTox GLR-Endo Assay Evaluation of Brachyury (BRA) Protein Expression, Deisenroth Lab (AID 2284417; active = hit-call score of the fitted dose curve at least 0.9, where 1 is the maximum; inactive = score below 0.9)
In short: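 Endpoint is the fraction of BRA reporter-positive cells over total nuclei, corrected by subtracting the 0.2% DMSO value. Chemicals (1 nM - 200 uM, 10 points) were dosed twice during 48 h differentiation of RUES2-GLR cells, read by imaging.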

[13] = CCTE_Deisenroth_DEVTOX-GLR_Endo_CellCount: Viability Assessment in CCTE's DevTox GLR-Endo Assay, Deisenroth Lab (AID 2284420; active = hit-call score of the fitted dose curve at least 0.9, where 1 is the maximum; inactive = score below 0.9)
In short: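 RUES2-GLR pluripotent cells seeded 24 h, then differentiated 48 h in defined media with two chemical exposures 24 h apart. Nuclei counted by high-content imaging; 10-point 1 nM–200 uM series; percent change versus 0.2% DMSO.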

[14] = CCTE_Harrill_HTTr_Viability_MCF7: CCTE's 6-hour Cell Viability Assessment for the High-Throughput Transcriptomics (HTTr) Platform, in MCF-7 cells cultured in DMEM + 10% fetal bovine serum, Harrill Lab (AID 2284010; active = hit-call score of the fitted dose curve at least 0.9, where 1 is the maximum; inactive = score below 0.9)
In short: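 Read-out is propidium iodide gain of signal by high-content imaging, reflecting membrane integrity loss. Measurements are taken 6 h after dosing, eight concentrations per chemical, with DMSO serving as baseline for bidirectional curve fitting.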

[15] = CCTE_Harrill_HTTr_Apoptosis_MCF7: CCTE's 6-hour Apoptosis Assessment for the High-Throughput Transcriptomics (HTTr) Platform, in MCF-7 cells cultured in DMEM + 10% fetal bovine serum, Harrill Lab (AID 2284011; active = hit-call score of the fitted dose curve at least 0.9, where 1 is the maximum; inactive = score below 0.9)
In short: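 MCF-7 cells in DMEM + 10% FBS exposed 6 h to chemicals over an eight-point dilution series. Caspase-3/7 activation imaged by high-content CellEvent Green staining; fitted bidirectionally versus DMSO.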

[16] = CCTE_Harrill_HTTr_CellCount_MCF7: CCTE's Cell Proliferation Assessment for the High-Throughput Transcriptomics (HTTr) Platform, Harrill Lab (AID 2284012);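 also: cells exposed to compound for six hours; intended direction is loss of nuclei count meaning fewer cells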
In short: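 Cell count served as viability reporter: loss of Hoechst-stained nuclei, counted by high content imaging, marks decreased growth or survival. Exposure was 6 h in MCF-7 cells across eight concentrations, with DMSO as baseline.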

Measured: AC50

c1ccc2sc(SN3CCOCC3)nc2c1
inactive: [1] | [2] | [3] | [4] | [5] | [6] | [7]

CCN(CC)CCSC(=O)C(c1ccccc1)c1ccccc1
inactive: [1] | [2] | [3] | [4] | [5] | [6] | [7]

CCC[C@@H]1C[C@@H](C(=O)N[C@@H]([C@H]2O[C@H](SC)[C@H](OP(=O)(O)O)[C@@H](O)[C@H]2O)[C@H](C)Cl)N(C)C1
inactive: [1] | [2] | [3] | [4] | [5] | [6] | [7]

O=[N+]([O-])c1cccc(S(=O)(=O)O)c1
inactive: [1] | [2] | [3] | [4] | [5] | [7]

COc1cc(NS(=O)(=O)c2ccc(N)cc2)nc(C)n1
inactive: [1] | [2] | [3] | [4] | [6]

Cc1c2oc3c(C)ccc(C(=O)N[C@@H]4C(=O)N[C@H](C(C)C)C(=O)N5CCC[C@H]5C(=O)N(C)CC(=O)N(C)[C@@H](C(C)C)C(=O)O[C@@H]4C)c3nc-2c(C(=O)N[C@@H]2C(=O)N[C@H](C(C)C)C(=O)N3CCC[C@H]3C(=O)N(C)CC(=O)N(C)[C@@H](C(C)C)C(=O)O[C@@H]2C)c(N)c1=O (I: T[dV]P[Sar][NMeV] / II: T[dV]P[Sar][NMeV]; ester I:1-I:C, II:1-II:C; linker I:N-II:N via Actinocin(9to1))
inactive: [4]
active: [1] 0.163 nM and 3.91 nM | [2] 40.6 µM | [3] 0.165 nM and 4.24 nM | [5] 0.0328 nM and 7.71 nM | [7] 0.262 nM and 3.61 nM | [8] 1.54 nM | [9] 0.544 nM | [10] 2.31 nM | [11] 1.62 nM | [12] 1.08 nM | [13] 0.0148 nM

CCCc1c2oc(C(=O)O)cc(=O)c2cc2c(=O)cc(C(=O)O)n(CC)c12
inactive: [1] | [2] | [3] | [4] | [5] | [7]

CCCCCCCCCCCCCCC[C@H](O)[C@@H](N)CO
inactive: [1] | [2] | [3] | [4] | [5] | [7]

c1ccc([C@H]2CN3CCSC3=N2)cc1
not listed: [8] | [9] | [10] | [11] | [12] | [13]
inactive: all other assays above

CC(=O)O[Si](C)(OC(C)=O)OC(C)=O
inactive: [1] | [2] | [3] | [4] | [5] | [7]

O=C(c1ccccc1)c1cccc(O)c1
inactive: [1] | [2] | [3] | [4] | [5] | [6] | [7]

CCCCCCCCCCC[C@@H](C[C@@H]1OC(=O)[C@H]1CCCCCC)OC(=O)[C@H](CC(C)C)NC=O
inactive: [1] | [2] | [3] | [4] | [5] | [7]
